Rows were chosen to be rich in hits. Some 6.6% of all compounds tested hit in one or more screens of this group.
Beta apoptosis = inhibitors of cytokine-induced beta cell apoptosis, primary screen, luminescence; INS-1E cytokine-induced death, ATP luminescence, 48 h; percent of positive-control rescue, neutral wells zero; protection from apoptosis, % (test concentration not listed); hit rate 0.8% among 300,000; AID 435005, 2010;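 active = Every replicate reaches about 75%, or at least half do and their mean reaches it too, limit read from the data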;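 also: 0% = cytokine-treated negative control wells and 100% = positive control rescue; higher means more ATP so stronger rescue from cytokine killing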
Mdm2 MdmX PPI = inhibitors of human Mdm2-MdmX association, primary screen, cell-based, luminescence, split luciferase, SaOS-2, uHTS; Protein Mdm4 (Homo sapiens) + E3 ubiquitin-protein ligase Mdm2 (Homo sapiens), …; inhibition, % at 8 µM; AID 485346, 2010; SaOS-2 split-luciferase Mdm2/MdmX complementation; hit rate 3% among 330,000;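 active = inhibition of at least 50% at 8 µM in the primary screen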
Target sequence (O15151 whole entry, looked up): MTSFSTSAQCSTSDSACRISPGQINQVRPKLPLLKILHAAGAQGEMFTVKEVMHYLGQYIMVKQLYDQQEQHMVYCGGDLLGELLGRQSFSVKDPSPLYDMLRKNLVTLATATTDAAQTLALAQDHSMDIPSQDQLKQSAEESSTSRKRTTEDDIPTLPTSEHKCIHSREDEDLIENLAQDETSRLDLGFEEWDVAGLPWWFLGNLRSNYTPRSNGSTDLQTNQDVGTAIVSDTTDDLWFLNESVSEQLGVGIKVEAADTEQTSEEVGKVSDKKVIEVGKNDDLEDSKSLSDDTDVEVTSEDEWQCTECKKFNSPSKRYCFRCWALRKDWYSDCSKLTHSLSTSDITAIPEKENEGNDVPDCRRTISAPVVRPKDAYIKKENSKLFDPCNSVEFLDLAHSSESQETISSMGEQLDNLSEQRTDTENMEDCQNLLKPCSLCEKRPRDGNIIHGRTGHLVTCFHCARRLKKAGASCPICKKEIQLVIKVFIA
Target sequence (Q00987 whole entry, looked up): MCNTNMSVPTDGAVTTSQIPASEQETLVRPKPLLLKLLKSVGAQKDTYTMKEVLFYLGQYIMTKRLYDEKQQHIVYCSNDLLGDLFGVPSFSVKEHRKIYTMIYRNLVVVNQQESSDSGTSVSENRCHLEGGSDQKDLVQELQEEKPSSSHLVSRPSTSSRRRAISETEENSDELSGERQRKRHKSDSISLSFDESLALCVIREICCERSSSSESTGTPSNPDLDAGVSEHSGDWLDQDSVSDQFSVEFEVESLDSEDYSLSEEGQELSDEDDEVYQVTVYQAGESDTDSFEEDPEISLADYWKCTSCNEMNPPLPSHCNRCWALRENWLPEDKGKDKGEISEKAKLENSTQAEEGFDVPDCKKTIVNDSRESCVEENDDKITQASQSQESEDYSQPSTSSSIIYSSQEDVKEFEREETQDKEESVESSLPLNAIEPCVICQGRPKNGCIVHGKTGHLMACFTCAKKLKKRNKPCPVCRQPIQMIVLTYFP
MPTP block = mitochondrial permeability transition pore inhibitors, primary screen, biochemical, isolated mouse mitochondria, absorbance; hit rate 1.4% among 360,000; inhibition, % at 10 µM; Ca2+ swelling absorbance, 30 min; AID 602449, 2012;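 active = inhibition of 50% or more, scaled per plate between neutral and stimulator controls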;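 also: 0% = DMSO wells given calcium and 100% = 1 mM EGTA wells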
GRIN3A LBD mod = binders of NR3A ligand-binding domain, primary screen, biophysical, differential scanning fluorimetry, uHTS; NR3A LBD differential scanning fluorimetry, Tm shift; 0% = protein alone, 100% = glycine-bound protein; Tm shift relative to glycine control, % at 25 µM; hit rate 2.5% among 340,000; AID 1259313, 2017;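 active = melting temperature shift of at least 10% of the positive control shift, at one fixed dose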
Gli-Sufu antag = Gli-Sufu pathway antagonists, primary screen, luciferase luminescence, Sufu-KO-LIGHT cells, uHTS; Sufu-KO-LIGHT fibroblasts, Gli luciferase reporter luminescence; inhibition, % at 5 µM; hit rate 0.74% among 340,000;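 active = inhibition above about 55%, limit read from the data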;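 also: 0% = DMSO-treated cells and 100% = wells with medium but no cells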
CSC inhib = cancer stem cell viability inhibitors, primary screen, luminescence; inhibition, % at 7.5 µM; cancer stem cell-like cells viability; AID 2717, 2010; hit rate 1.1% among 300,000; in the data active = inhibition above about 75%; tested in HMLE shEcad cells
Gli antag conf = Gli-SUFU pathway antagonists, confirmation, single concentration, luciferase luminescence, Sufu-KO-LIGHT cells. Gli luciferase reporter. hit rate 40% among 2,500. shares compounds with Gli-Sufu antag. inhibition, % at 5 µM. AID 602428, 2012;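 active = mean inhibition at 5 µM reaching about 45%, limit read from the data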;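 also: plate controls were DMSO-treated cells for no effect and wells lacking cells for full effect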
SufuKO cytotox = cytotoxicity in Sufu-KO-LIGHT cells, confirmation, cytotoxicity control for Gli-SUFU antagonist project, cell-based, ATP luminescence, single concentration | shares compounds with Gli-Sufu antag | hit rate 32% among 2,500 | AID 651994, 2013 | cytotoxicity, % at 5 µM;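 active = mean cytotoxicity at 5 µM above about 25%, limit read from the data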;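 also: cells exposed to compound overnight for roughly 16 to 18 hours; plate controls were DMSO wells with cells for no effect and medium without cells for full effect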
Wnt3a counter = Wnt3a reporter signal inhibition, confirmation, counter-screen for Gli-SUFU antagonist project, Wnt-LIGHT cells, luminescence, single concentration. shares compounds with Gli-Sufu antag. Wnt3a-driven luciferase reporter. inhibition, % at 6.25 µM. hit rate 20% among 2,500;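 active = mean inhibition above about 25%, limit read from the data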
* marks the source's active call; other numbers are inactive results.

`CCc1ccc(C(CNC(=O)c2ccc3c(=O)n(-c4ccccc4F)c(=S)[nH]c3c2)N(C)C)cc1` (centres undefined) gave Beta apoptosis 0, Mdm2 MdmX PPI 32, MPTP block 0, GRIN3A LBD mod -5, Gli-Sufu antag 59*, CSC inhib 15, Gli antag conf 29, SufuKO cytotox 5 and Wnt3a counter 1.
`CCOc1ccc(NC(=O)CN(C)C(=O)CCN2C(=O)C3CC=CCC3C2=O)cc1OCC` (centres undefined) gave Beta apoptosis -1, Mdm2 MdmX PPI 6, MPTP block 1, GRIN3A LBD mod 1, Gli-Sufu antag -4 and CSC inhib -9.
Screening O=C(NCc1cccnc1)c1cccc(S(=O)(=O)NCc2ccccc2)c1 returned Beta apoptosis 3, Mdm2 MdmX PPI 7, MPTP block -2, GRIN3A LBD mod 1, Gli-Sufu antag -3 and CSC inhib 4.
Screening CN(C(=O)c1ccc2c(Cl)c3c(nc2c1)CCC3)c1ccccc1 returned Beta apoptosis 4, Mdm2 MdmX PPI -1, MPTP block -1, GRIN3A LBD mod -6 and Gli-Sufu antag -25.
NC(=O)CC(NC(=O)c1ccc(Br)cc1)c1ccc(N2CCCCCCC2)c([N+](=O)[O-])c1 (centres undefined) was read as Beta apoptosis 1, Mdm2 MdmX PPI 18, MPTP block 0, GRIN3A LBD mod -5, Gli-Sufu antag 60*, CSC inhib 131*, Gli antag conf 36, SufuKO cytotox 17 and Wnt3a counter -108.
For Cc1ccccc1OCc1nc2ccccc2c(=O)n1/N=C/c1ccco1 the results were Beta apoptosis 0, Mdm2 MdmX PPI 3, MPTP block 0, GRIN3A LBD mod -1, Gli-Sufu antag 93*, CSC inhib -1, Gli antag conf 12, SufuKO cytotox 26* and Wnt3a counter -45.
CSC1SCC2C(=O)N(C)C(C(C)C)C(=O)OCC(NC(=O)c3cnc4ccccc4n3)C(=O)NC(C)C(=O)N(C)C1C(=O)N(C)C(C(C)C)C(=O)OCC(NC(=O)c1cnc3ccccc3n1)C(=O)NC(C)C(=O)N2C (centres undefined) was read as MPTP block -2, GRIN3A LBD mod -1, Gli-Sufu antag 80*, Gli antag conf 85*, SufuKO cytotox 73* and Wnt3a counter 102*.
`COc1ccccc1C(=O)NC(=S)/C=C1/N(C)c2ccccc2C1(C)C` gave Beta apoptosis 66, Mdm2 MdmX PPI 24, MPTP block 3, GRIN3A LBD mod -20, Gli-Sufu antag 78*, CSC inhib 6, Gli antag conf 34, SufuKO cytotox 26* and Wnt3a counter -9.
C=CCN(CC=C)S(=O)(=O)c1ccc(NC(=S)NC(=O)Cc2ccc(OC)cc2)cc1 was read as Beta apoptosis -8, Mdm2 MdmX PPI 20, MPTP block -1, GRIN3A LBD mod -2, Gli-Sufu antag 69*, CSC inhib 1, Gli antag conf 16, SufuKO cytotox 17 and Wnt3a counter 24.
CCCOc1ccc(OCCN2CCCC(C)C2)cc1 (centres undefined) was read as Mdm2 MdmX PPI 19, MPTP block 1, GRIN3A LBD mod -4, Gli-Sufu antag 17 and CSC inhib 29.
O=C(CCNC(=O)C1CCN(S(=O)(=O)c2ccc(F)cc2)CC1)NCc1ccc(Cl)cc1 was read as Beta apoptosis -4, Mdm2 MdmX PPI 3, MPTP block 1, GRIN3A LBD mod 2, Gli-Sufu antag 61*, CSC inhib -2, Gli antag conf 13, SufuKO cytotox 11 and Wnt3a counter -10.
Screening CC(C)(C)C(=O)N1CCN(c2ccnc3cc(Cl)ccc23)CC1 returned Beta apoptosis -4, Mdm2 MdmX PPI 15, MPTP block 1, GRIN3A LBD mod 2, Gli-Sufu antag 32 and CSC inhib 9.
For Cc1cc(C)nc(N/N=C/c2ccccc2OCc2ccc([N+](=O)[O-])cc2)n1 the results were Beta apoptosis -1, Mdm2 MdmX PPI -4, MPTP block 0, GRIN3A LBD mod -11, Gli-Sufu antag -24 and CSC inhib -9.
For CCOc1ccc(NC(=O)COC(=O)C2COc3ccccc3O2)cc1 (centres undefined) the results were MPTP block -1.
For COc1cccc(-c2cnc3c(NC=O)cc(-c4cccc(C(=O)N(C)C)c4)cn23)c1 the results were MPTP block 0.
For C=Cc1ccc(Cn2c(C)c(C(=O)NCc3ccc(C#N)cc3)sc2=O)cc1 the results were MPTP block 0.
For COc1ccc(C)cc1NC(=O)c1ccccc1NS(=O)(=O)c1cccc2cccnc12 the results were Beta apoptosis -1, Mdm2 MdmX PPI 15, MPTP block -1, GRIN3A LBD mod 9, Gli-Sufu antag -5 and CSC inhib 1.
CN1/C(=C/C(=S)NC(=O)C2(C)CC2(Cl)Cl)C(C)(C)c2ccccc21 (centres undefined) was read as Beta apoptosis 49, Mdm2 MdmX PPI 35, MPTP block 1, GRIN3A LBD mod 0, Gli-Sufu antag 60*, CSC inhib 9, Gli antag conf 24, SufuKO cytotox 26* and Wnt3a counter 1.
For COc1ccc(OC)c(CCNC(=O)C2CCN(c3ncnc4c3nc3n4CCCCC3)CC2)c1 the results were Beta apoptosis 7, Mdm2 MdmX PPI 6, MPTP block -2, GRIN3A LBD mod 2, Gli-Sufu antag 11 and CSC inhib 0.
CCOC(=O)CNC(=O)c1c(C)nn(-c2ccccc2)c1Cl was read as Beta apoptosis 3, Mdm2 MdmX PPI -20, MPTP block 1, GRIN3A LBD mod 3, Gli-Sufu antag 95*, CSC inhib 0, Gli antag conf 12, SufuKO cytotox 22 and Wnt3a counter -11.
CC(=O)Nc1ccc2c(COC(=O)[C@@H](NS(=O)(=O)c3ccc(C)cc3)C(C)C)cc(=O)oc2c1 was read as Beta apoptosis 2, Mdm2 MdmX PPI 2, MPTP block 0, GRIN3A LBD mod -7, Gli-Sufu antag 0 and CSC inhib -4.
